HIF-2a block – inhibitors of HIF-2a; hit rate 0.72% among 360,000; inhibition, % at 18.8 µM; 786-0 RCC cells HIF-2a reporter, luciferase luminescence, overnight;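 active means inhibition of the luminescence signal of 40% or more relative to plate controls, in a single-dose primary screen at 18.75 µM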
Peg3 prom inh – inhibitors of Peg3 promoter; HeLa PEG-Prom luciferase reporter, luminescence, overnight; inhibition, % at 20 µM; hit rate 1.7% among 360,000; AID 588405;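 active means inhibition of at least 50% at 20 µM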
Shn3 inh set2 – inhibitors of Schnurri-3 3'UTR reporter in osteoblasts | Clone20 osteoblast Shn3 3'UTR firefly luciferase, 24 h | inhibition, % at 12.5 µM | hit rate 0.52% among 360,000;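 active means mean inhibition of at least 75% with every replicate also reaching 75%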;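 further: 0% = median of neutral control wells and 100% = pilot-screen positive control compound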
MITF TRPM1 inh – MITF TRPM1 promoter inhibition in SK-MEL-5 cells; SK-MEL-5 TRPM1 promoter luciferase, 24 h; inhibition, % at 12.5 µM; AID 488899; hit rate 0.83% among 330,000;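 active means mean inhibition across replicates of 60% or more, whatever share of single replicates reaches that level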
EBV LMP1 NFkB – Epstein-Barr LMP1 NF-kappaB reporter inhibition; LMP1-induced NF-kappaB luciferase reporter cells, luminescence; inhibition, % at 12.5 µM; hit rate 0.69% among 350,000; in the data active means inhibition above about 41%;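 further: 0% = neutral control wells and 100% = reference inhibitor control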
PAX8 reporter – inhibitors of PAX8 transcriptional activity in RMG-I cells; inhibition, % at 12.6 µM; hit rate 1.2% among 360,000; AID 652154; RMG-I TPO-luciferase reporter, SteadyGlo, 24 h;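 active means mean replicate inhibition at least 60% with every replicate also reaching 60%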;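 further: luciferase light reporting Pax8 driven TPO promoter activity; plate controls were median of neutral control wells for no effect and mitoxantrone controls for full effect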
Starred values were filed as active, the others as inactive. This is a sample that favours compounds with a hit; in the whole collection about 2.8% have one here.

Screening O=C(C[C@@H]1C=C[C@@H](NS(=O)(=O)c2ccc(F)cc2)[C@@H](CO)O1)N1CCc2ccccc2C1 returned PAX8 reporter -0.5.
Screening O=C1C(SCCO)=C(SCCO)C(=O)c2ccccc21 returned HIF-2a block 96.9*, Peg3 prom inh 100.0*, Shn3 inh set2 92.5*, MITF TRPM1 inh 111.2*, EBV LMP1 NFkB 59.0* and PAX8 reporter 114.1*.
Screening O=C(c1cc(-c2cccc(O)c2)on1)N1CCN(C(c2ccccc2)c2ccccc2)CC1 returned HIF-2a block -31.6, Peg3 prom inh 82.1*, Shn3 inh set2 43.8, MITF TRPM1 inh -0.8, EBV LMP1 NFkB -6.3 and PAX8 reporter 12.3.
O=S1(=O)CC=C(CSC(=S)NC2CCS(=O)(=O)C2)C1 (centres undefined) was read as HIF-2a block 38.2, Peg3 prom inh 56.9*, Shn3 inh set2 -0.9, MITF TRPM1 inh 29.3, EBV LMP1 NFkB -1.7 and PAX8 reporter 1.0.
`N#C[C@@H]1[C@H](c2ccccc2)[C@@H](CO)N1C(=O)C1CCCC1` gave PAX8 reporter 7.8.
`COc1ccccc1C#Cc1ccc([C@@H]2[C@@H](CO)N(C(=O)C3CCCCC3)[C@H]2C#N)cc1` gave PAX8 reporter 85.0*.
Screening Cc1ccc(-c2csc3ncnc(SCC(=O)O)c23)cc1 returned HIF-2a block 1.7, Peg3 prom inh 6.5, Shn3 inh set2 -4.1, MITF TRPM1 inh 3.7, EBV LMP1 NFkB 1.0 and PAX8 reporter -2.2.
C[C@H]1CCCCO[C@H](CN(C)CC2CC2)[C@@H](C)CN([C@@H](C)CO)C(=O)c2cc(NS(=O)(=O)c3ccc(F)cc3)ccc2O1 was read as PAX8 reporter -17.4.
CC(=O)OCC(=O)[C@@]1(O)CC[C@H]2[C@@H]3CCC4=CC(=O)CC[C@]4(C)[C@H]3C(=O)C[C@@]21C was read as HIF-2a block 1.1, Peg3 prom inh -6.4, Shn3 inh set2 88.3*, MITF TRPM1 inh -2.6, EBV LMP1 NFkB -1.9 and PAX8 reporter -11.9.
`COc1ccc2c3c([nH]c2c1)[C@@H](CO)N(C(C)=O)CC31CN(Cc2ccccc2Cl)C1` gave PAX8 reporter 31.8.
For CC(C(Sc1ccccc1N)c1ccccc1)[N+](=O)[O-] (centres undefined) the results were HIF-2a block -46.5, Peg3 prom inh 49.1, Shn3 inh set2 63.2, MITF TRPM1 inh 71.0*, EBV LMP1 NFkB 4.9 and PAX8 reporter -66.2.
Screening CCC1=Nc2cc(C(=O)NCCN3CCOCC3)ccc2Sc2ccccc21 returned HIF-2a block -1.3, Peg3 prom inh 3.1, Shn3 inh set2 -5.9, MITF TRPM1 inh 3.9, EBV LMP1 NFkB -7.5 and PAX8 reporter 28.5.
`COc1ccccc1OCC(=O)N/N=C/c1c(O)ccc2ccccc12` gave HIF-2a block 2.6, Peg3 prom inh 62.5*, Shn3 inh set2 25.4, MITF TRPM1 inh 48.2, EBV LMP1 NFkB 17.7 and PAX8 reporter 52.7.
Screening O=C(NCc1ccc(F)cc1)[C@@H]1[C@@H](CO)[C@@H]2Cn3c(cccc3=O)[C@H]1N2C(=O)C1CC1 returned PAX8 reporter -0.6.
COCCNC(=O)c1cc2c(c(-c3cccc(-c4cccc(F)c4)c3)n1)[C@H](CCO)N(S(=O)C(C)(C)C)C2 (some centres undefined) was read as PAX8 reporter 61.6*.
C[C@@H]1CN([C@@H](C)CO)C(=O)c2cc(NC(=O)c3ccccc3)ccc2O[C@@H](C)CCCCO[C@H]1CN(C)Cc1ccc(C(F)(F)F)cc1 was read as PAX8 reporter 88.4*.
`CCCCCc1cc(=O)oc2c(C(CCN(CC)CC)c3cc(OC)c(OC)c(OC)c3)c(OC)cc(OC)c12` (centres undefined) gave HIF-2a block -7.2, Peg3 prom inh 104.5*, Shn3 inh set2 21.0, MITF TRPM1 inh 92.8*, EBV LMP1 NFkB 0.4 and PAX8 reporter 14.8.
For O=[N+]([O-])c1ccc(Nc2nc(N/N=C/c3cccc(F)c3)nc(N3CCCC3)n2)cc1 the results were HIF-2a block 14.2, Peg3 prom inh 27.5, Shn3 inh set2 49.1, MITF TRPM1 inh -0.1, EBV LMP1 NFkB -20.4 and PAX8 reporter -18.3.
Cc1ccc(S(=O)(=O)Nc2ccc3c(c2)C(=O)N([C@@H](C)CO)C[C@@H](C)[C@@H](CN(C)S(=O)(=O)c2cn(C)cn2)O3)cc1 was read as PAX8 reporter -64.8.
For CCC(=O)N[C@@H]1C=C[C@H](CC(=O)NCC2CCCCC2)O[C@H]1CO the results were PAX8 reporter -20.6.
